Source: PubChem BioAssay (NCATS)
Inconclusive results are not listed. Calls of active or inactive are those of the source. Unless noted, calls follow the shape of the dose curve; as a rule, active = well fitted curve in the direction sought with a large enough effect; inconclusive = small, poorly fitted or top-dose-only effect, or another doubt; inactive = no such curve, though single readings can be large; an effect the other way counts as inactive or inconclusive.

What was measured:
[1] = Validation screen for small molecules that induce DNA re-replication in SW480 colon adenocarcinoma cells (AID 504364)
Method in brief: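 Hoechst-stained SW480 nuclei, imaged at 405 nm excitation after 48 hr compound exposure, were counted for elevated DNA content as the re-replication signal.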

[2] = biological target: Peptidyl-prolyl cis-trans isomerase NIMA-interacting 1 (Homo sapiens) (UniProt Q13526); assay: qHTS Validation Assay to Find Inhibitors of Pin1 (AID 504536; active = well fitted inhibition curve with a large enough effect in the polarisation, with a control signal flat, not every such curve was filed as active; the % refers to the polarisation)
Chain of Peptidyl-prolyl cis-trans isomerase NIMA-interacting 1 (Homo sapiens) (Q13526 whole entry, looked up): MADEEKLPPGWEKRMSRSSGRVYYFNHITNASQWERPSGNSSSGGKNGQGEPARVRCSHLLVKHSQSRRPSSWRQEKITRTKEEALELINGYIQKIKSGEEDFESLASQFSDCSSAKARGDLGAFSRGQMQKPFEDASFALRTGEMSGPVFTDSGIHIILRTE
Method in brief: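 Fluorescence polarization competition: compounds (titration) displace HiFluor-488-labeled Pin1-1b peptide from Pin1 (0.3 uM final) in pH 7.5 HEPES buffer with DTT, 10 min at room temperature; %Activity normalized to no-enzyme wells, curves fitted.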

[3] = biological target: Phosphoglycerate kinase, glycosomal (Trypanosoma brucei brucei) (UniProt P07378); assay: qHTS Validation Assay to Find Inhibitors of Phosphoglycerate Kinase (AID 504547)
Chain of Phosphoglycerate kinase, glycosomal (Trypanosoma brucei brucei) (P07378 whole entry, looked up): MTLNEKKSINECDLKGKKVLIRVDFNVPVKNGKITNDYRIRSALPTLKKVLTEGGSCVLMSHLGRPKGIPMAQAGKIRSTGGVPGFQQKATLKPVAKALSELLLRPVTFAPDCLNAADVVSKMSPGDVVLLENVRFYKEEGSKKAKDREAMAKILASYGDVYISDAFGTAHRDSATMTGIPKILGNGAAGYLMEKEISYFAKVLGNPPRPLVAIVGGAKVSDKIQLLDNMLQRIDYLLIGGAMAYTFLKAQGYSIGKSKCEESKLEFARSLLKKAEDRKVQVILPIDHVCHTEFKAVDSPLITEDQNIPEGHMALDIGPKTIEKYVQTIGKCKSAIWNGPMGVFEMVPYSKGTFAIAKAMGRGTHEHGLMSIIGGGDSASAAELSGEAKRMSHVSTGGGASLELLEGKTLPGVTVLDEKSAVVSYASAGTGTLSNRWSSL
Method in brief: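 Compounds are pinned into the substrate/PGK mixture, and GAPDH (100nM final) is added to start the reaction by producing 1,3-BPG. After 60 minutes at room temperature, Kinase-Glo Plus is added and luminescence is measured 10 minutes later.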

[4] = biological target: phosphoglycerate mutase (Leishmania major) (UniProt Q4Q090); assay: qHTS Validation Assay to Find Inhibitors of Phosphoglycerate Mutase (AID 504548); conditions: Potency: inhibition qHTS;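 also: end-point luminescence from Kinase-GloPlus after the PGAM reaction; series mostly up to about 58 µM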
Chain of phosphoglycerate mutase (Leishmania major) (Q4Q090 1-553): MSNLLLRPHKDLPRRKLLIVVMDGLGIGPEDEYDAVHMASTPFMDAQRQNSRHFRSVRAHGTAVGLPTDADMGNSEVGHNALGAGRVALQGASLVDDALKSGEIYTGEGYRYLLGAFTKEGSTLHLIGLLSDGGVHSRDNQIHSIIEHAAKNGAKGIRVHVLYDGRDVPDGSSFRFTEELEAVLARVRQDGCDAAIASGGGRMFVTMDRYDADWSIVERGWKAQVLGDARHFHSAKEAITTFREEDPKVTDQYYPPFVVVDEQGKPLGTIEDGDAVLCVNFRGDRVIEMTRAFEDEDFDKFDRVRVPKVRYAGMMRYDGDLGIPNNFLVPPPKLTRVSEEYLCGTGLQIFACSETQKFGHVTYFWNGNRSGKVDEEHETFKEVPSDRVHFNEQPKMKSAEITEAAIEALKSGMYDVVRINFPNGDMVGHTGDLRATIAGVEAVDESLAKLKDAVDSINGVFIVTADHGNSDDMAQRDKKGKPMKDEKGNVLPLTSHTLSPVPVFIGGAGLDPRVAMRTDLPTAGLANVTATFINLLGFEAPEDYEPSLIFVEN
Method in brief: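 L. major PGAM (1.25nM final) was added to substrate buffer and pinned compound, incubated 45 minutes at room temperature, then Kinase-GloPlus added; luminescence read after 10 minutes. Buffer: 100 mM TEA pH 7.6, 5 mM MgCl2, 0.01% Tween-20.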

[5] = qHTS for Inhibitors of ATXN expression: Validation of Cytotoxic Assay (AID 588349)
Method in brief: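 Toxicity of test compounds toward HEK293 cells is scored from cellular ATP content measured by CellTiter Glo. Cells receive titrated doses and incubate 72 hr at 37 degrees C beforehand.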

[6] = qHTS for Inhibitors of ATXN expression: Validation (AID 588378); also: series mostly up to about 57 µM; nearly all actives have a fitted effect of over 75% in size
Method in brief: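 Compounds were pinned onto attached HEK293 cells carrying an ATXN2-firefly luciferase construct and incubated 24 hrs at 37 degrees C. Each well then received a fluorescent viability reagent followed by luciferase substrate for end-point luminescence.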

[7] = biological target: DNA dC->dU-editing enzyme APOBEC-3G (Homo sapiens) (UniProt Q9HC16); assay: qHTS for inhibitors of Vif-A3G interactions: Validation (AID 588379)
Chain of DNA dC->dU-editing enzyme APOBEC-3G (Homo sapiens) (Q9HC16 whole entry, looked up): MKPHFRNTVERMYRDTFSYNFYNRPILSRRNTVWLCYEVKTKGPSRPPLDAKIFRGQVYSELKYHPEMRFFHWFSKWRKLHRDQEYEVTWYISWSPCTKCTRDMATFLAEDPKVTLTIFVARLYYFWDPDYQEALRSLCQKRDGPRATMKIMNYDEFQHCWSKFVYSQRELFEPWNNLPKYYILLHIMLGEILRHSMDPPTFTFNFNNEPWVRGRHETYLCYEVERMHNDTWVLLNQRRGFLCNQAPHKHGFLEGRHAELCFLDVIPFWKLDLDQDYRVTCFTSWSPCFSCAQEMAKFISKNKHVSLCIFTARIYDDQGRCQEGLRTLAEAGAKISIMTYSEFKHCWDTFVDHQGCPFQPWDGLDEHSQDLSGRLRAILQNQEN
Method in brief: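 Yellow fluorescence (Ex 488, Em 500-530) of Vif-coexpressing HeLa A3G-eYFP cells, scanned by Acumen cytometer, reports blocked A3G degradation. Cells plated at 700/well overnight at 37 deg C before compound addition, then a further overnight compound incubation at 37 deg C.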

[8] = biological target: Ubiquitin carboxyl-terminal hydrolase 1 (Homo sapiens) (UniProt O94782); assay: Inhibitors of USP1/UAF1: Pilot qHTS (AID 504865);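 also: rhodamine fluorescence freed from ubiquitin-rhodamine substrate followed over time; top concentration of the series differs between compounds; nearly all actives have a fitted effect of over 35% in size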
Chain of Ubiquitin carboxyl-terminal hydrolase 1 (Homo sapiens) (O94782 whole entry, looked up): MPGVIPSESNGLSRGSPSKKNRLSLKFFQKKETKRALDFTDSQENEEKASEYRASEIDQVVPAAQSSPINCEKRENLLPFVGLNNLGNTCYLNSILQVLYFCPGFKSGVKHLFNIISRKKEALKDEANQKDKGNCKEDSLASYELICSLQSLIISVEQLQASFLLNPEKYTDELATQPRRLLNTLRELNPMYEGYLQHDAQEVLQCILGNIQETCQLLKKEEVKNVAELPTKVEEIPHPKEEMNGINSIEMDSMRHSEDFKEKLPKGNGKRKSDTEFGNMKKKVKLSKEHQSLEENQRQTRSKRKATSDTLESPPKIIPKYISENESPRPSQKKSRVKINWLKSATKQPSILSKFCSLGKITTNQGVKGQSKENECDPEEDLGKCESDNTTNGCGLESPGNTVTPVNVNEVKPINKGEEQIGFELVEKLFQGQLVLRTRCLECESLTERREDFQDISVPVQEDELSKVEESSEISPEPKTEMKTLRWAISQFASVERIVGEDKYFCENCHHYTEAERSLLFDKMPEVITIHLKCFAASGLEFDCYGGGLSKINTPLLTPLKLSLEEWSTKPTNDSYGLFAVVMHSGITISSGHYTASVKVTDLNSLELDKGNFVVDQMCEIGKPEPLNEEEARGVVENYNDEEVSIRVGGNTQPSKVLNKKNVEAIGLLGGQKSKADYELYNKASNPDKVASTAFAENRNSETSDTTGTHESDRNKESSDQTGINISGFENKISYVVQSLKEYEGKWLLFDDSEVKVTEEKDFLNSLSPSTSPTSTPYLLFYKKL
Method in brief: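 In 50mM HEPES pH 7.8 containing 0.5mM EDTA, 1mM TCEP, 0.1 mg/ml BSA and 0.01% Tween-20, 1nM USP1/UAF1 is exposed to compound for 15 min, then Ub-Rho (150nM final) is added and fluorescence is read over time.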

Measured: Potency

CCCCC/C=C\CC(O)/C=C/c1cccc(CC(O)CCCCO)n1 (configuration not stated)
not listed: [7] | [8]
inactive: all other assays above

CCCCCCCCCCCCCCCCCCNC(=O)OCC(COP(=O)([O-])OCC[n+]1ccsc1)OC (configuration not stated)
inactive: [2] | [3] | [4]

NC(CCCP(=O)(O)O)C(=O)O (configuration not stated)
not listed: [7] | [8]
inactive: all other assays above

O=C(O)CNC(=O)C(CS)Cc1ccccc1 (configuration not stated)
not listed: [7] | [8]
inactive: all other assays above

C=C[C@H]1CN2CC[C@@H]1C[C@@H]2[C@@H](O)c1ccnc2ccc(OC)cc12
inactive: [2] | [3] | [4]

Fc1ccc(C(OCCCc2cnc[nH]2)c2ccc(F)cc2)cc1
inactive: [1] | [2] | [3] | [4] | [5]

CCCCCCCC/C=C\CCCCCCCC(=O)NCCO
not listed: [8]
inactive: all other assays above

O=C1NC(O)=NC1(c1ccccc1)c1ccccc1
inactive: [1] | [3] | [4] | [8]

C[N+]1(C)C2CC(OC(=O)[C@H](CO)c3ccccc3)CC1C1OC12 (some centres not stated)
inactive: [2] | [3] | [4] | [8] | [5]

N=c1ccn2c(n1)O[C@H]1[C@H](O)[C@@H](CO)O[C@H]12
inactive: [2] | [3] | [4] | [8] | [5]

O=C(c1ccc(OCCCc2cnc[nH]2)cc1)C1CC1
not listed: [1] | [7]
inactive: all other assays above

CC(C)CC(NP(=O)(O)O[C@@H]1O[C@@H](C)[C@H](O)[C@@H](O)[C@H]1O)C(=O)NC(Cc1c[nH]c2ccccc12)C(=O)O (some centres not stated)
not listed: [1] | [7]
inactive: all other assays above
